The results in this text go back to PubChem BioAssay (EPA / NIEHS).

Calls of active or inactive are those of the source. The calls were made as follows: active = hit-call score of the fitted dose curve at least 0.9, where 1 is the maximum; inactive = score below 0.9.

Read-out in assay [1]: Interferon-gamma inducible Protein 10 (IP10), CXCL10 (gene 3627)
In words: BSK_hDFCGF_IP10: BioMAP Diversity Plus: hDFCGF Assay for Interferon-gamma inducible Protein 10 (IP10) Biomarker Activity (AID 2283053). The conditions noted are these: primary human foreskin fibroblasts; actives raise or lower the signal. The method in brief:
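ELISA quantification of IP-10 after a 24 h chemical exposure of human dermal foreskin fibroblast primary cultures. Both increases and decreases versus DMSO fitted.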

Read-out in assay [2]: Urokinase-type plasminogen activator receptor (uPAR), PLAUR (gene 5329)
In words: BSK_CASM3C_uPAR: BioMAP Diversity Plus: CASM3C Assay for Urokinase-type plasminogen activator receptor (uPAR) Biomarker Activity (AID 2283054).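 Also: cell-surface uPAR protein level quantified by ELISA.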 The settings on record: primary human coronary artery smooth muscle cells; actives raise or lower the signal.

Read-out in assay [3]: Vascular cell adhesion molecule 1 (VCAM1), VCAM1 (gene 7412)
In words: BSK_CASM3C_VCAM1: BioMAP Diversity Plus: CASM3C Assay for Vascular cell adhesion molecule 1 (VCAM1) Biomarker Activity (AID 2283055).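 Also: VCAM-1 protein level quantified by ELISA on the cells.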 The settings on record: primary human coronary artery smooth muscle cells; actives raise or lower the signal.

Read-out in assay [4]: Collagen III, COL3A1 (gene 1281)
In words: BSK_hDFCGF_CollagenIII: BioMAP Diversity Plus: hDFCGF Assay for Collagen III Biomarker Activity (AID 2283056). The settings on record: primary human foreskin fibroblasts; actives raise or lower the signal. In short, it runs like this:
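Human foreskin primary fibroblasts were exposed to test chemicals for 24 h, after which collagen III was quantified by ELISA. Activity was fitted bidirectionally against DMSO as negative control and baseline.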

Read-out in assay [5]: Epidermal growth factor receptor (EGFR), EGFR (gene 1956)
In words: BSK_hDFCGF_EGFR: BioMAP Diversity Plus: hDFCGF Assay for Epidermal growth factor receptor (EGFR) Biomarker Activity (AID 2283057). The settings on record: primary human foreskin fibroblasts; actives raise or lower the signal. The method in brief:
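EGFR levels by ELISA in human dermal fibroblast cultures, 24 h post-treatment, fitted bidirectionally versus DMSO. Parallel wells stained with sulforhodamine B to detect overt cytotoxicity.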

Assay [6] can be described thus: BSK_hDFCGF_Proliferation: Cell Proliferation Assessment in the BioMAP Diversity Plus: hDFCGF Assay (AID 2283059).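 Also: curves fitted for both rise and fall of signal versus DMSO baseline.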 The conditions noted are these: primary human foreskin fibroblasts. The method in brief: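 Primary human foreskin fibroblasts, sub-confluent; […]; 10% TCA fix, 0.1% SRB stain, A560 total protein. Gain/loss fitted bidirectionally vs DMSO control.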

Read-out in assay [7]: Macrophage colony-stimulating factor (MCSF), CSF1 (gene 1435)
In words: BSK_hDFCGF_MCSF: BioMAP Diversity Plus: hDFCGF Assay for Macrophage colony-stimulating factor (MCSF) Biomarker Activity (AID 2283060). The conditions noted are these: primary human foreskin fibroblasts; actives raise or lower the signal. The method in brief:
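Human foreskin primary fibroblasts were treated with test chemical for 24 h, and M-CSF was then measured by ELISA. Data were fitted bidirectionally against DMSO as the negative control and activity baseline.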

The nature of assay [8]: BSK_hDFCGF_SRB: Viability Assessment in the BioMAP Diversity Plus: hDFCGF Assay (AID 2283061).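 Also: cells exposed to compound for 24 h before the read.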 The settings on record: primary human foreskin fibroblasts. In short, it runs like this: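 Human foreskin primary fibroblasts were treated with compound and assessed 24 h after dosing. Total protein was measured by sulforhodamine B staining (0.1% SRB after 10% TCA fixation, 560 nm read) as a cytotoxicity marker, with bidirectional fitting against DMSO baseline.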

Read-out in assay [9]: TIMP metallopeptidase inhibitor 1 (TIMP1), TIMP1 (gene 7076)
In words: BSK_hDFCGF_TIMP1: BioMAP Diversity Plus: hDFCGF Assay for TIMP metallopeptidase inhibitor 1 (TIMP1) Biomarker Activity (AID 2283062). The settings on record: primary human foreskin fibroblasts; actives raise or lower the signal. The method in brief:
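Primary human foreskin fibroblasts in the hDFCGF system were dosed with compound for 24 h, then TIMP-1 was measured by ELISA. Activity was fitted bidirectionally relative to DMSO control; parallel SRB staining assessed cytotoxicity.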

Read-out in assay [10]: Monokine induced gamma interferon (MIG), CXCL9 (gene 4283)
In words: BSK_hDFCGF_MIG: BioMAP Diversity Plus: hDFCGF Assay for Monokine induced gamma interferon (MIG) Biomarker Activity (AID 2283063). The settings on record: primary human foreskin fibroblasts; actives raise or lower the signal. In short, it runs like this: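 ELISA read-out of MIG from primary human dermal fibroblasts 24 h post-dosing. Gain or loss of signal fitted bidirectionally, DMSO as baseline.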

Read-out in assay [11]: Matrix Metallopeptidase 1 (MMP1), MMP1 (gene 4312)
In words: BSK_hDFCGF_MMP1: BioMAP Diversity Plus: hDFCGF Assay for Matrix Metallopeptidase 1 (MMP1) Biomarker Activity (AID 2283064). The settings on record: primary human foreskin fibroblasts; actives raise or lower the signal. The method in brief:
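ELISA read-out of MMP1 from human foreskin fibroblasts (primary skin cells), 24 h post-dose. Gain or loss of signal was fitted bidirectionally versus DMSO negative control; cytotoxicity was checked by SRB in parallel cultures.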

Read-out in assay [12]: Vascular cell adhesion molecule 1 (VCAM1), VCAM1 (gene 7412)
In words: BSK_hDFCGF_VCAM1: BioMAP Diversity Plus: hDFCGF Assay for Vascular cell adhesion molecule 1 (VCAM1) Biomarker Activity (AID 2283065).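 As to AC50: VCAM-1 protein level quantified by ELISA after 24 h chemical exposure.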 The conditions noted are these: primary human foreskin fibroblasts; actives raise or lower the signal. The method in brief: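 Primary human foreskin fibroblasts (hDFCGF system) were dosed with chemical and VCAM-1 was measured by ELISA 24 h later. Bidirectional curve fitting used DMSO as negative control and activity baseline.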

Read-out in assay [13]: Plasminogen activator inhibitor-1 (PAI1), SERPINE1 (gene 5054)
In words: BSK_hDFCGF_PAI1: BioMAP Diversity Plus: hDFCGF Assay for Plasminogen activator inhibitor-1 (PAI1) Biomarker Activity (AID 2283066). The settings on record: primary human foreskin fibroblasts; actives raise or lower the signal. The method in brief:
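PAI-1 levels in human dermal foreskin fibroblasts were quantified by ELISA 24 h after dosing, with gain or loss analysed against DMSO. Overt cytotoxicity was checked by sulforhodamine B total-protein staining in parallel cultures.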

Read-out in assay [14]: Intercellular Adhesion Molecule 1 (ICAM1), ICAM1 (gene 3383)
In words: BSK_KF3CT_ICAM1: BioMAP Diversity Plus: KF3CT Assay for Intercellular Adhesion Molecule 1 (ICAM1) Biomarker Activity (AID 2283067). The conditions noted are these: primary human keratinocytes with fibroblasts; actives raise or lower the signal. In short, it runs like this:
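Human keratinocyte plus foreskin fibroblast primary co-culture was exposed to chemical for 24 h. ICAM-1 was then quantified by ELISA, and the data were fit bidirectionally against DMSO as the negative control and baseline.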

Read-out in assay [15]: Interferon-gamma inducible Protein 10 (IP10), CXCL10 (gene 3627)
In words: BSK_KF3CT_IP10: BioMAP Diversity Plus: KF3CT Assay for Interferon-gamma inducible Protein 10 (IP10) Biomarker Activity (AID 2283068). The conditions noted are these: primary human keratinocytes with fibroblasts; actives raise or lower the signal. The method in brief: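 In a primary skin co-culture of keratinocytes and fibroblasts, IP-10 is quantified by ELISA at 24 h after dosing. SRB staining of parallel wells monitors overt toxicity. Curves are fitted both directions against DMSO.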

A short description of assay [16]: BSK_KF3CT_SRB: Viability Assessment in the BioMAP Diversity Plus: KF3CT Assay (AID 2283069).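 Also: fitted for both signal gain and loss against DMSO baseline.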 The conditions noted are these: primary human keratinocytes with fibroblasts. The method in brief: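 SRB read-out at 560 nm (0.1% stain, TCA-fixed cells) gauges overt cytotoxicity in a human skin keratinocyte–fibroblast co-culture 24 h post-dosing. Signal change was fitted bidirectionally relative to DMSO control.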

Read-out in assay [17]: Interleukin-1 alpha (IL1a), IL1A (gene 3552)
In words: BSK_KF3CT_IL1a: BioMAP Diversity Plus: KF3CT Assay for Interleukin-1 alpha (IL1a) Biomarker Activity (AID 2283070). The conditions noted are these: primary human keratinocytes with fibroblasts; actives raise or lower the signal. The method in brief:
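Primary skin co-culture (keratinocytes, foreskin fibroblasts), 24 h exposure; ELISA for IL-1a; bidirectional curve fit vs DMSO.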

Read-out in assay [18]: TIMP metallopeptidase inhibitor 2 (TIMP2), TIMP2 (gene 7077)
In words: BSK_KF3CT_TIMP2: BioMAP Diversity Plus: KF3CT Assay for TIMP metallopeptidase inhibitor 2 (TIMP2) Biomarker Activity (AID 2283071). The conditions noted are these: primary human keratinocytes with fibroblasts; actives raise or lower the signal. The method in brief: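 TIMP-2 measured by ELISA at 24 h in human keratinocyte/fibroblast primary co-cultures exposed to chemicals. Both increases and decreases were fitted against DMSO. Parallel cultures were stained with SRB for total protein as an overt-cytotoxicity check.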

Read-out in assay [19]: Transforming growth factor beta 1 (TGFb1), TGFB1 (gene 7040)
In words: BSK_KF3CT_TGFb1: BioMAP Diversity Plus: KF3CT Assay for Transforming growth factor beta 1 (TGFb1) Biomarker Activity (AID 2283072). The conditions noted are these: primary human keratinocytes with fibroblasts; actives raise or lower the signal. In short, it runs like this:
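ELISA quantifies TGF-b1 at 24 h post-dose in a primary human skin co-culture of keratinocytes and fibroblasts, with gain or loss judged against DMSO. Parallel SRB total-protein staining flags overt cytotoxicity.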

Read-out in assay [20]: Interleukin-8 (IL8), CXCL8 (gene 3576)
In words: BSK_hDFCGF_IL8: BioMAP Diversity Plus: hDFCGF Assay for Interleukin-8 (IL8) Biomarker Activity (AID 2283058). The settings on record: primary human foreskin fibroblasts; actives raise or lower the signal. The method in brief: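 hDFCGF human dermal fibroblasts; 24 h chemical exposure; IL-8 by ELISA; bidirectional curve fit vs DMSO baseline; gain or loss of signal scored.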

On to `Cn1sc(Cl)cc1=O`, for which the AC50 (as a rule, the concentration at which the activity in the assay is half-maximal) in [1] is 28.2 µM (active); in [3], 20 µM (active); in assay [4], 33.6 µM (active); in [5], 33.6 µM (active); in assay [6], 1.77 µM (active); in assay [7] it was 25.6 µM (active). The AC50 is 30.5 µM (active) in assay [8]; 29.8 µM (active) in assay [9]; 27.9 µM (active) in [10]; 32.8 µM (active) in assay [11]; 23.4 µM (active) in [12]; 35.2 µM (active) in assay [13]. In [14], the AC50 was 20 µM (active). In addition, the outcome in [2], in assay [15], in assay [16], in [17], in [18] and in [19] was inactive.
In the case of `Nc1cccc2ccccc12`, the AC50 in [1] is 31.6 µM (active); in [4] it was 27.1 µM (active); in assay [6], 13.6 µM (active); in assay [7], 20 µM (active); in [8] it was 32 µM (active); in [9] it was 27.7 µM (active). In addition, the AC50 is 33.1 µM (active) in assay [11], 25.9 µM (active) in assay [12] and 20 µM (active) in assay [13]. The outcome in [2], in assay [3], in assay [10], in [14], in [15] and in assay [16] was inactive. The outcome in assay [17], in [18] and in [19] was inactive.
Take `BrCCBr`: the result in assay [2], in [3], in assay [4], in [5], in assay [20] and in [6] was inactive. Further, the outcome in [7], in assay [8], in assay [9], in [10], in [11] and in assay [12] was inactive. Further, the outcome in assay [13], in assay [14], in [15], in [16], in assay [17] and in assay [18] was inactive. For the same compound, in assay [19], the outcome was inactive.
